Source: PubChem
CHT block = inhibitors of human choline transporter CHT; High affinity choline transporter 1 (Homo sapiens), Q9GZV3; hit rate 0.86% among 310,000; CHT-expressing cells, membrane potential dye, choline response; stronger effect = lower value; B-score at 10 µM;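 active = B-score over 3 SD under the library average, and starting fluorescence ratio not unusually high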;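 note: choline stimulus applied at its EC90 after an EC20 pre-addition; B-score computed on integrated fluorescence ratio after choline addition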
Target sequence (Q9GZV3 whole entry, looked up): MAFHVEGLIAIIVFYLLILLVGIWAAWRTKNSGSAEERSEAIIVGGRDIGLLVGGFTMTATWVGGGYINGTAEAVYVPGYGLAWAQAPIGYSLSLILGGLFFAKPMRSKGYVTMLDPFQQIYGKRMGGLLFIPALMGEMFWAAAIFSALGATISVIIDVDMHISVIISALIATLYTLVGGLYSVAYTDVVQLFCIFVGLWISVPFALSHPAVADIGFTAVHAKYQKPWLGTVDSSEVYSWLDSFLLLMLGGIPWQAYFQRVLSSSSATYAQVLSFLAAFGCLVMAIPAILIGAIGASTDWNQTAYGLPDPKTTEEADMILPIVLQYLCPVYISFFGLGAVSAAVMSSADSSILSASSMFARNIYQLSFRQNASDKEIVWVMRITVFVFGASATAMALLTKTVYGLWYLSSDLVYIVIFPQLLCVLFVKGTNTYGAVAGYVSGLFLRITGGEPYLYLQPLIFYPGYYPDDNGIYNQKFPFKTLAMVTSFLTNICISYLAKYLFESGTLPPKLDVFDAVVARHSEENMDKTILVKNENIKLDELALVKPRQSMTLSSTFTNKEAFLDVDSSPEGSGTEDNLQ
TMEM16A act = TMEM16A chloride channel activators or potentiators, primary screen, cell-based, HTS; HEK293 TMEM16A/YFP-H148Q/I152L, iodide quench fluorescence; stronger effect = lower value; B-score at 10 µM; hit rate 0.3% among 340,000; Anoctamin-1 (Mus musculus), Q8BHY3;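 active = fluorescence-ratio B-score plate-corrected deviation score at least 3 library SD below zero, with starting fluorescence score within 5 deviations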;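 note: channel opened by trigger with iodide after compound preincubation; score built on the fluorescence ratio of max minus min over baseline; more negative score means more quench and so TMEM16A activation or potentiation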
CHT PAM = CHT positive allosteric modulators, primary screen, cell-based, membrane potential dye, choline EC20 | High affinity choline transporter 1 (Homo sapiens), Q9GZV3 | CHT-expressing cells; stronger effect = higher value; LV-AA mutant CHT in HEK293 cells | B-score at 10 µM | hit rate 0.49% among 310,000 | AID 488977, 2010;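 active = initial fluorescence not abnormally high and integrated response B-score, plate-corrected, over 3 SD above library mean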
TMEM16A inh = TMEM16A chloride channel inhibitors, primary screen, cell-based, HTS; HEK293 TMEM16A/YFP iodide influx fluorescence, ionomycin; normalized B-score (activity score, 25-100; higher = stronger inhibition) at 10 µM; hit rate 1.2% among 310,000;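 active = ratio plate-corrected score three or more library SD toward inhibition, starting fluorescence score within five deviations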;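 note: score derived from kinetic fluorescence span divided by baseline fluorescence per well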
CHT inh conf = CHT inhibitors, confirmation, cell-based, membrane potential dye, duplicate | shares compounds with CHT block | CHT-expressing cells, choline membrane potential dye; LV-to-AA substituted CHT, HEK293 cells | CHT activity remaining % of control (stronger effect = lower value), % at 10 µM | hit rate 70% among 2,400;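 active = choline transporter activity left, mean of duplicates at 10 µM, below buffer-only control mean minus 3 SD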;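 note: depolarization triggered by choline at its EC90 following an EC20 pre-addition; 0% = hemicholinium-3 full block and 100% = buffer-only control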
HEK293 CHT ctr = membrane potential effects in parental HEK293, counter-screen for CHT inhibitor project, cell-based, membrane potential dye. choline response; active = decrease or increase beyond buffer ±3SD. AID 493222, 2011. shares compounds with CHT block. membrane potential ratio readout (active if shifted either direction beyond buffer ±3SD; no single direction) at 10 µM. hit rate 4% among 2,400;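 note: parental cells lack the transporter so any hit is non-specific; ratio is peak minus trough fluorescence over baseline after EC90 choline challenge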
* = called active by the depositor; i = inactive; / = not tested or not shown. The list is not random: actives were taken first. Their share in the collection is about 2.3%.

SMILES	CHT block	TMEM16A act	CHT PAM	TMEM16A inh	CHT inh conf	HEK293 CHT ctr
Cc1c(CCOC(=O)c2cccc([N+](=O)[O-])c2)sc[n+]1CC(=O)c1ccccc1	i	i	i	i	/	/
Cc1c(C(c2ccc(C(=O)O)cc2)c2c(C)n(C)n(-c3ccccc3)c2=O)c(=O)n(-c2ccccc2)n1C	i	i	i	i	/	/
O=C(NC1CC1)C1=C[C@H](c2csc3ccccc23)C[C@H](OCc2ccc(CO)cc2)O1	-5.2*	i	i	i	56%*	i
CSc1ncccc1C(=O)N1CCCC(C(=O)c2ccc3ccccc3c2)C1 (centres undefined)	i	i	i	i	/	/
CN1C(=O)N(C)c2cccc3cccc1c23	i	i	i	i	/	/
O=C(CC(=O)c1c(F)cccc1Cl)c1ccccc1O	-5.6*	i	i	i	46%*	i
CCOc1cc2[nH]c(=O)n(CCCC(=O)N(C)Cc3ccccc3)c(=O)c2cc1OCC	i	i	i	i	/	/
CN1CCN(c2ccc(NC(=O)c3ccc(Cl)cc3Cl)cc2)CC1	-6.4*	i	i	i	41%*	i
CN1C(=O)C(N=Nc2ccccc2C(=O)O)N(C)C1=S (centres undefined)	i	i	i	i	/	/
O=C(NNc1ccc([N+](=O)[O-])cc1[N+](=O)[O-])c1ccco1	-7.5*	i	i	i	67%*	i
Oc1c(Br)cc(Cl)cc1C=Nc1ccccc1Br	-7.1*	i	i	i	68%*	i
CC1CCCC(NC(=O)CSC2=Nc3ccccc3C3CC=NN23)C1C (centres undefined)	/	i	/	/	/	/
CCCN1CCN(CCCNC(=O)c2ccc(CS(=O)c3ccccc3C)o2)CC1 (centres undefined)	i	i	i	i	/	/
COc1ccc(S(=O)(=O)N2CCCC2=O)cc1N(C)S(C)(=O)=O	i	i	i	i	/	/
COc1cccc(N2CCN(C(c3ccccn3)c3nnnn3C(C)(C)C)CC2)c1 (centres undefined)	-5*	i	i	i	i	i
Oc1ccccc1C1Nc2cccc3cccc(c23)N1	i	i	i	i	/	/
Cc1ccccc1-n1nnnc1Sc1nnnn1-c1ccccc1	-5*	i	i	i	64%*	i
NC1=NC2(CCCCCC2)n2c(nc3ccccc32)N1	-5.5*	i	i	i	15%*	i
Cc1nnc(SC(C)C(=O)Nc2ccc(Cl)cn2)n1Cc1ccccc1 (centres undefined)	i	i	i	i	/	/
Nc1nc(Cl)cc(NCCc2ccc(O)cc2)n1	i	i	i	i	/	/
COCCNc1cc(C)nc2c(-c3ccccc3OC)c(C)nn12	i	i	i	i	/	/
COC(=O)c1ccc(C(=O)N2CCCC(Nc3ccc(C(C)C)cc3)C2)nc1 (centres undefined)	-5.2*	i	i	i	58%*	i
O=C(C1=C(O)C(=O)N(CC2CCCO2)C1c1ccccc1F)c1ccco1 (centres undefined)	i	i	i	i	/	/
COc1ccc(NC(=O)COc2ccccc2Cc2ccccc2)cc1S(N)(=O)=O	i	i	i	i	/	/
Nc1nc(SCC(=O)Nc2ccc3c(c2)OCO3)n[nH]1	-5.1*	i	i	i	i	i
SMILES	CHT block	TMEM16A act	CHT PAM	TMEM16A inh	CHT inh conf	HEK293 CHT ctr
CCN(CC)CCNC(=O)c1cn(CC)c2ccc(S(=O)(=O)N3CCc4ccccc4C3)cc2c1=O	-8.1*	i	i	i	28%*	i
O=[N+]([O-])c1cc(NS(=O)(=O)c2ccc(Cl)nc2)ccc1Cl	-6.2*	i	i	i	42%*	i
CC(=O)N1CCOc2ccc(S(=O)(=O)NCc3ccc(Cl)cc3)cc21	i	i	i	i	/	/
O=C(OCC(=O)N1CCCc2ccccc21)c1cnc(Cl)c(Cl)c1	-5.7*	i	i	i	i	i
Cn1c(C(=O)NCCCN2CCCCCC2)cc2c(=O)n(C)c3ccccc3c21	i	i	i	i	/	/
Cc1ccc(S(=O)(=O)N2CCCCC2)cc1NC(=O)CSc1nncn1-c1ccccc1	-6.1*	i	i	i	41%*	i
CC(=O)N[C@@H](CC(=O)N[C@H](CCC(=O)O)C(=O)O)C(=O)O	i	i	i	i	/	/
Cc1nn(-c2ccccc2)nc1-c1nnc(-c2ccc(C(F)(F)F)cc2)o1	i	i	i	i	/	/
C=Cn1cc[n+](CC(=O)c2ccc(-c3ccccc3)cc2)c1	-6.7*	i	i	i	60%*	i
O=C(O)CSCC(=O)N1CCN(c2ccnc3cc(Cl)ccc23)CC1	i	i	i	i	/	/
Cc1ccc(NS(=O)(=O)c2cccc(C(=O)NCC(c3ccco3)N3CCCCC3)c2)cc1 (centres undefined)	-13*	i	i	i	2.4%*	i
Cc1nc(NC(=O)CSc2nc3ccccc3s2)sc1C(=O)N(C)C	i	i	i	i	/	/
CC(C)c1cc(C(=O)N/N=C/c2cccnc2)n[nH]1	i	i	i	i	/	/
COCCN1Cc2cccc(C(=O)Nc3ccc(-c4nc5ccccc5[nH]4)cc3)c2C1=O	-8.3*	i	i	i	i	i
Cc1nc(-c2ccc(S(=O)(=O)N3CCCN(CCc4ccccc4)CC3)s2)cs1	-5.4*	i	i	i	i	i
Cc1cccc(Cn2c(N3CCN(CCO)CC3)nc3c2c(=O)[nH]c(=O)n3C)c1	i	i	i	i	/	/
Cc1ccc(NC(=O)c2ccc(CN3CC(=O)N4CCCCC4C3=O)cc2)c(C)c1 (centres undefined)	-5.5*	i	i	i	9.5%*	i
